The assay in a line: probe aNOTCH2 binding on compound microarray – biochemical, small-molecule microarray, 635/667 nm fluorescence, primary screen (AID 1121).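 Further: score merges feature fluorescence read at 667 nm with its signal to noise.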 To be noted: higher = more signal.
`NC(=O)NCC#Cc1ccc2c(c1)[C@]1(C(=O)N2)[C@H](C(=O)N2CCCCCCC2)[C@H]2C(=O)O[C@H](c3ccccc3)[C@H](c3ccccc3)N2[C@@H]1c1ccc(O)cc1` had a composite z-score of 0.796. The value for `COCCOC(=O)N1C(=O)[C@@]2(c3cc(C#CC4=CCCCC4)ccc31)[C@H](C(=O)N1CCN(c3ncccn3)CC1)[C@H]1C(=O)O[C@H](c3ccccc3)[C@H](c3ccccc3)N1[C@@H]2c1ccccc1OCCO` was -0.0928; that for `COCCOC(=O)N1C(=O)[C@@]2(c3cc(C#CC4(O)CCCCCC4)ccc31)[C@H](c1ccccc1OCCO)N1[C@H](c3ccccc3)[C@H](c3ccccc3)OC(=O)[C@H]1[C@@H]2C(=O)N1CCCCCCC1` was 0.513; that for `CCCCC=C[C@@H](NC(=O)c1ccc(C(F)(F)F)cc1)c1ccccc1` was -0.125. Turning to `C=CCC(OC(C)=O)[C@@H]1[C@@H](N(Cc2ccc(-c3ccccc3)cc2)C(=O)c2ccc(C)cc2)c2cc(OCCCO)ccc2N1C(=O)c1ccc2ccccc2c1` (some centres not stated), the composite z-score was -0.127. The value for `CCCCC(=C=CC[C@@H](O)c1cccc(OCCO)c1)CCO` was -0.142; that for `CCOC(=O)C[C@H]1[C@H](OC(=O)Cc2ccc3c(c2)OCO3)[C@@H](NC(=O)c2ccccc2)c2cc(OCCCO)ccc2N1C(=O)Cc1ccc(OC)cc1` was -0.0974. The compound `CCCCN1CC=CC23O[C@@H]4C=CCOC(=O)[C@@H]4[C@H]2C(=O)N(C(CO)C(C)C)[C@@H]3C1=O` (some centres not stated) came in with a composite z-score of -0.14.

The compound `COC(=O)[C@@]1(Cc2ccc(OC)cc2)[C@@H]2[C@@H](CC(=O)[C@H]2CC(=O)C(=O)N2CCCC2)CN1C(=O)c1ccccc1` registered a composite z-score of 1. For `COC(=O)c1c(CC[C@@H](CO)NC(=O)N[C@@H](Cc2ccccc2)Cn2cc(-c3cncn3C)nn2)oc(C(C)=O)c1C(=O)OC` the value was -0.144.

In turn, `C=CCC(OC(C)=O)[C@@H]1[C@@H](N(Cc2ccc(-c3cccc(C(F)(F)F)c3)o2)C(=O)c2cccc3ccccc23)c2cc(OCCCO)ccc2N1C(=O)c1ccc2ccccc2n1` (some centres not stated) came in with a composite z-score of -0.103.

As to `CC(=O)NCCCC[C@@H]1NC(=O)[C@H]2C[C@@H](C(=O)NCCCCCC[N+](C)(C)C)[C@@H](c3ccc(O)cc3)N2C1=O`, the composite z-score is -0.0556. For `N#Cc1ccc(C(O)C2C=CC3C(=O)NC(=O)C3N2Nc2ccccn2)cc1` (configuration not stated) the value was -0.0907; for `C=CCNC(=O)[C@H]1[C@@H]2C(=O)O[C@@H](c3ccccc3)[C@@H](c3ccccc3)N2[C@@H](c2ccccc2OCCO)[C@]12C(=O)N(C(=O)OCCOC)c1ccccc12`, -0.153; for `C=CC[C@]1(C(=O)NCc2ccccc2)COC(c2ccc(OCCCO)cc2)=N1`, 0.114. The value for `COc1cc2c(cc1O)C(C1CC1)N(Cc1ccc([N+](=O)[O-])o1)CC2` (configuration not stated) was -0.0826. The value for `CCOC(=O)C[C@H]1[C@H](OC(=O)c2ccc(C(=O)c3ccccc3)cc2)[C@@H](NC(=O)c2ccc3ccccc3c2)c2cc(OCCCO)ccc2N1C(=O)c1ccc2ccccc2n1` was 0.0683; that for `CC(C)(C)N1CC=CC23O[C@@H]4/C=C\CCCOC(=O)C4[C@H]2C(=O)N(CCCCCCO)[C@@H]3C1=O` (some centres not stated) was -0.117. In turn, `CCC[C@@H]1C=C(C(=O)OCC)[C@H](c2ccccc2)N1S(=O)(=O)c1ccc(C)cc1` returned a composite z-score of 0.273.

`O=C1OCCC=C[C@H]2OC34C=CCN(CCN5CCOCC5)C(=O)[C@H]3N(CCCO)C(=O)[C@@H]4C12` (some centres not stated) displayed a composite z-score of -0.171. `CCOC(=O)C1=C[C@@H](C(C)(C)C)N(S(=O)(=O)c2ccc(C)cc2)[C@H]1c1ccccc1Cl`: the composite z-score turned out to be 0.0423.

`C[C@H]1C2[C@H](Cc3ccccc3)NC(=O)[C@]23C(=O)NCC(=O)N2CCC[C@H]2C(=O)NC/C=C\C/C=C/C3[C@@H]2O[C@]12C` (some centres not stated): the composite z-score is -0.176. Consider `COc1ccc([Si](C)(C)[C@@H]2[C@@H](CCO)O[C@]3(C(=O)N(Cc4ccccc4)c4ccc(N5C(=O)c6ccccc6Oc6ccccc65)cc43)[C@H]2C)cc1`, for which the composite z-score was -0.155.

For `COCCOC(=O)N1C(=O)[C@@]2(c3ccccc31)[C@H](C(N)=O)[C@H]1C(=O)O[C@H](c3ccccc3)[C@H](c3ccccc3)N1[C@@H]2c1ccc(OCCO)cc1`, the composite z-score is -0.123. The value for `COCCCNC(=O)[C@@H]1c2ccccc2C(=O)N(Cc2cc(C(F)(F)F)cc(C(F)(F)F)c2)[C@H]1c1ccc(CO)cc1` was 0.0282; that for `NCCCC[C@@H]1NC(=O)[C@H]2C[C@@H](C(=O)NCc3ccc(F)cc3)[C@@H](c3ccc(O)cc3)N2C1=O` was -0.0531; that for `CC(C)C[C@@H]1NC(=O)[C@H]2C[C@@H](C(=O)NCCCCCNC(=O)CS)[C@@H](c3ccc(O)cc3)N2C1=O` was -0.144.

The values are drawn from PubChem BioAssay.
